Records with an inconclusive call do not appear. Unmarked numbers belong to inactive results. The source made the active and inactive calls. The call rests on the fitted dose curve; in most records, active means well fitted inhibition curve with a large enough effect; inconclusive means small, poorly fitted or top-dose-only effect; inactive means flat fitted curve, though single readings scatter. Where a SMILES comes first, the peptide text is derived from it. [ ]: non-standard residue; d: D form. 2Abz = Nc1ccccc1C(=O)O
Each molecule was assayed against Calcium and integrin-binding protein 1 (Homo sapiens) (UniProt Q99828) (assay: Primary qHTS for Identification of Calcium Integrin Binding Protein 1 (CIB1) Competitor (AID 1508620;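 further: GST tagged CIB1 binding a fluorescein labelled alphaIIb integrin peptide tracer; top concentration of the series differs between compounds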)). Settings: CIB1-GST / FITC-alphaIIb peptide fluorescence polarization; series mostly up to 57.7 µM; activity change, negative = inhibition: at the top concentration.
Sequence of Calcium and integrin-binding protein 1 (Homo sapiens) (Q99828 whole entry, looked up): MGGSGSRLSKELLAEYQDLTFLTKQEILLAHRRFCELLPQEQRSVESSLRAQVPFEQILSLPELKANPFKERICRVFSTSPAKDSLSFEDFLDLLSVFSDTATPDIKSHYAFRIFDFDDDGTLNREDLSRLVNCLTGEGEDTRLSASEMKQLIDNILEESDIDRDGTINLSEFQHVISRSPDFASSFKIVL
Summary of the method: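 CIB1-GST (1 uM final) and compound incubated 15 min at room temperature before adding FITC-alphaIIb peptide tracer (100 nM final). Competition for binding read by fluorescence polarization (ex 480, em 540) after another 15 min at room temperature.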
With `CC(=O)O[C@H]1[C@H](Oc2ccccc2COC(=O)C2(O)C=CCCC2=O)O[C@H](CO)[C@@H](O)[C@@H]1O` (stereo not given in full) the “activity change, negative = inhibition” value was 0.362%.
For `C=C1CC2C3(C)C(OC(C)=O)CC(=O)OC(C)(C)C3C(O)C(OC(C)=O)C2(C)C2C(=O)OC(C)C(=O)C12C` (stereo not given), the “activity change, negative = inhibition” value was 2.69%.
`C=C1C(=O)OC2/C=C(\C)CC/C=C(\C(=O)O)CC/C=C(\C)CCC12` (stereo not given) was tested, and the “activity change, negative = inhibition” value was -6.26%.
With `C/C=C1/[C@H](O[C@@H]2O[C@H](CO)[C@@H](O)[C@H](O)[C@H]2O)OC=C(C(=O)OC)[C@H]1CC(=O)O[C@@H]1O[C@H](CO)[C@@H](O)[C@H](O)[C@H]1O` the “activity change, negative = inhibition” value was 4.09% [at 30.2 µM].
`C=CC(C)(O)CC/C=C(\C)C(=O)OC1CC2(C(=O)O)CCC3(C)C(=CCC4C5(C)CCC(OC6OC(COC7OCC(O)C(O)C7O)C(O)C(OC7OCC(O)C(O)C7O)C6OC6OC(CO)C(O)C(O)C6OC6OCC(O)C(O)C6O)C(C)(C)C5CCC43C)C2CC1(C)C` (stereo not given) showed an activity change, negative = inhibition of -4.39% [at 12.4 µM].
For `CC1(C)CCCC2(C)C1C(O)C=C(CO)C2(O)C(=O)O` (stereo not given), the “activity change, negative = inhibition” value was 3.29% [at 114 µM].
`COc1cc(O[C@@H]2O[C@H](CO)[C@@H](O)[C@H](O)[C@H]2O)c(CCC(=O)OC[C@H]2O[C@@H](Oc3cc(OC)c(C4OC(=O)C(C)(O)C4O)cc3CCC(=O)O)[C@H](O)[C@@H](O)[C@@H]2O)cc1C1OC(=O)C(C)(O)C1O` (stereo not given in full) was tested, and the “activity change, negative = inhibition” value was 0.801% [at 30.2 µM].
`COC(=O)C1C(CC(C)=O)C=CC(O)C12Oc1cc(C)cc(O)c1C2=O` (stereo not given) was tested, and the “activity change, negative = inhibition” value was 2.42%.
With `O=C(O)Cc1nn(Cc2nc3cc(C(F)(F)F)ccc3s2)c(=O)c2nccnc12` the “activity change, negative = inhibition” value was 1.21% [at 114 µM].
With `CC1=CC(=O)CC(C)(C)C1CCC(C)OC1OC(COC(=O)c2cc(O)c(O)c(O)c2)C(O)C(O)C1O` (stereo not given) the “activity change, negative = inhibition” value was -5.6%.
`C[C@@H]1CC[C@]2(C(=O)O)CC[C@]3(C(=O)O)C(=CCC4[C@@]5(C)CC[C@H](O[C@@H]6O[C@@H](C)[C@H](O[C@@H]7O[C@H](CO)[C@@H](O)[C@H](O)[C@H]7O)[C@@H](O)[C@H]6O)C(C)(C)C5CC[C@]43C)C2[C@H]1C` (stereo not given in full) was tested, and the “activity change, negative = inhibition” value was 1.01% [at 30.2 µM].
`CCN(c1cc(C#CCN2CCOCC2)cc(C(=O)NCc2c(C)cc(C)[nH]c2=O)c1C)C1CCC(N(C)CCOC)CC1` (stereo not given) was tested, and the Potency was “inactive”.
`NC(=O)Nc1cc(-c2ccc(CN3CCOCC3)c(F)c2)sc1C(=O)N[C@H]1CCCNC1` was tested, and the “activity change, negative = inhibition” value was 4.07% [at 114 µM].
For `CC1CCC2(NC1)OC1C(=O)C3C4CCC5CC(O[C@@H]6O[C@H](CO)[C@@H](O)[C@H](O)[C@H]6O[C@@H]6O[C@@H](C)[C@H](O)[C@@H](O)[C@H]6O)CCC5(C)C4CCC3(C)C1C2C` (stereo not given in full), the “activity change, negative = inhibition” value was 0.761% [at 30.2 µM].
In the case of `CC(C)(O)CNc1nc(Nc2ccnc(C(F)(F)F)c2)nc(-c2cccc(C(F)(F)F)n2)n1`, the Potency is reported as “inactive”.
For `COc1ccc2c(c1)O[C@H](O[C@@H]1O[C@H](CO)[C@@H](O)[C@H](O)[C@H]1O)C(=O)N2`, the “activity change, negative = inhibition” value was 1.98%.
In the case of `CC1(C)OC(=O)C(OCC2CC2)=C1c1ccc(S(C)(=O)=O)cc1`, the “activity change, negative = inhibition” value is reported as -2.36% [at 114 µM].
For `C=C1C[C@]23C[C@H]1CC[C@H]2[C@@]12C=C[C@H](O)[C@@](C)(C(=O)O1)[C@H]2[C@@H]3C(=O)O`, the “activity change, negative = inhibition” value was 2.09%.
`CCNC(=O)[C@H]1O[C@H](n2cnc3c(NCC(c4ccccc4)c4ccccc4)nc(C(=O)NCCNC(=O)NC4CCN(c5ccccn5)CC4)nc32)[C@H](O)[C@@H]1O` was tested, and the “activity change, negative = inhibition” value was -1.95% [at 114 µM].
In the case of `COc1ccc2c3c1O[C@H]1C[C@@H](O)C=C[C@@]31CCN(C)C2`, the “activity change, negative = inhibition” value is reported as -1.05% [at 114 µM].
For `CC1(C)C[C@H]2C3=CCC4[C@@]5(C)CC[C@H](O[C@H]6O[C@H](C(=O)O)[C@@H](O)[C@H](O)[C@H]6O[C@H]6O[C@H](CO)[C@@H](O)[C@H](O)[C@H]6O[C@@H]6O[C@H](CO)[C@@H](O)[C@H](O)[C@H]6O)[C@](C)(CO)C5CC[C@@]4(C)[C@]3(C)CC[C@@]2(C)[C@H](O[C@@H]2OC[C@H](O)[C@H](OC3O[C@H](CO)[C@@H](O)[C@H](O)[C@H]3O)[C@H]2O)[C@@H]1O` (stereo not given in full), the activity change, negative = inhibition was -7.85% [at 12.4 µM].
With `CC(C)c1ccc(CC(=O)N2CCC[C@@H](c3cccc(OC(C)(C)C(=O)O)c3)C2)cc1` the “activity change, negative = inhibition” value was 5.19% [at 114 µM].
In the case of `CC(=O)NC(C(=O)OC1CCC(C)(C)C2CC=C3C(=O)OCC3(O)C12C)C(C)C` (stereo not given), the “activity change, negative = inhibition” value is reported as 2.2%.
`Cc1cn2c(N)c(Cl)cc(C(=O)NCC3CCN(CC(C)C)CC3)c2n1` was tested, and the “activity change, negative = inhibition” value was -1.12% [at 114 µM].
`CCC(C)C1NC(=O)C2CCCN2C(=O)C(C(C)C)NC(=O)c2ccccc2NC(=O)C(Cc2ccc(O)cc2)NC(=O)C(C)NC(=O)C(C(C)O)NC1=O` (stereo not given) (cyclo([2Abz]VPITAY); configuration not given here) was tested, and the “activity change, negative = inhibition” value was 4.46% [at 30.2 µM].
`Cc1cc(C)cc(NC(=O)Cc2ccc(OC(C)(C)C(=O)O)cc2)c1` was tested, and the “activity change, negative = inhibition” value was 3.2% [at 114 µM].
With `C/C(=C/CO)CC[C@@H]1[C@@]2(C)CCC[C@](C)(C(=O)O)C2CC[C@@]1(C)O` (stereo not given in full) the “activity change, negative = inhibition” value was -2.44%.
For `C=C1CCC2C(C)(C)C(O)CCC2(C)C1CCC(C)CCOC(=O)CCC(=O)O` (stereo not given), the “activity change, negative = inhibition” value was -8.6%.
For `NCc1ccc(OCCCc2sc(-c3ccc4c(c3)/C(=N/Nc3nc5ccccc5s3)CCC4)nc2C(=O)O)cc1`, the Potency was “inactive”.
`C=C(C)C1CC2(CO)C(=CC1=O)CCC(O)C2C` (stereo not given) was tested, and the “activity change, negative = inhibition” value was -3.41% [at 114 µM].
With `NC1CCC(N[C@@H]2C[C@H]2c2ccccc2)CC1` (stereo not given in full) the Potency was “inactive”.
In the case of `COc1ccc(/C=C/C(=O)O[C@H]2[C@@H]3C=CO[C@@H](O[C@@H]4O[C@H](CO)[C@@H](O)[C@H](O)[C@H]4O)[C@@H]3[C@@]3(CO)O[C@@H]23)cc1O`, the “activity change, negative = inhibition” value is reported as -0.887%.
`CC(C#N)C(C)O[C@@H]1O[C@H](CO)[C@@H](O)[C@H](O)[C@H]1O` (stereo not given in full) was tested, and the “activity change, negative = inhibition” value was -0.323% [at 114 µM].
In the case of `O=C1NCc2nc3ccccc3c(=O)n2C1Cc1c[nH]c2ccccc12` (stereo not given), the “activity change, negative = inhibition” value is reported as -3.41%.
For `CC(C)(C)NCC(O)COc1cccc2c1CCCC2=O` (stereo not given), the “activity change, negative = inhibition” value was -1.32% [at 114 µM].
`C[C@@H]1CCN(C(=O)CC#N)C[C@@H]1N(C)c1ncnc2[nH]ccc12` was tested, and the “activity change, negative = inhibition” value was 1.78% [at 114 µM].
`C[C@@H]1O[C@@H](O[C@H]2[C@H](O[C@H]3[C@H](O[C@H]4CC[C@@]5(CO)C(CC[C@]6(C)C5CC=C5C7CC(C)(C)C[C@@H](O)[C@]7(C)CC[C@]56C)C4(C)C)O[C@H](C(=O)O)[C@@H](O)[C@@H]3O)OC[C@@H](O)[C@@H]2O)[C@H](O)[C@H](O)[C@H]1O` (stereo not given in full) was tested, and the “activity change, negative = inhibition” value was -1.21% [at 30.2 µM].
`COc1cc2c(cc1OC)CN(C(=O)[C@@H](NCc1ccncc1)C(C)(C)C)CC2` was tested, and the “activity change, negative = inhibition” value was 0.379% [at 114 µM].
With `CCc1nc(C(N)=O)c(Nc2ccc(N3CCC(N4CCN(C)CC4)CC3)c(OC)c2)nc1NC1CCOCC1` the Potency was “inactive”.
`COC1C=C([C@@H]2CC=C3[C@@]4(C)C(CC[C@]32C)[C@@]2(C)C=CC(=O)C(C)(C)C2C[C@H]4OC(C)=O)C(=O)O1` (stereo not given in full) was tested, and the “activity change, negative = inhibition” value was -5.01%.

— PubChem BioAssay (NCATS)
On the % scale 0 is the no-effect control and ±100 the full control effect.
